In PubChem BioAssay AID651593 (National Center for Advancing Translational Sciences (NCATS), 2012):
In all, about 1,100 compounds went through this assay and about 860 (78%) were called active. Another 19% or so got no clear call; they are omitted. The call rests on the fitted dose curve; in most records, active means well fitted activation curve with a large enough effect; inconclusive means small, poorly fitted or top-dose-only effect; inactive means flat fitted curve, though single readings scatter. So high a share suggests a set chosen from earlier hits. The list shows a part of the results.

Experiment: qHTS of Nrf2 Activators: Hit Validation in Primary Assay; further: nearly all actives have a fitted effect of over 70% in size
Settings: Nrf2/ARE reporter cell assay, activation
From the text: Many diseases have some form of oxidative stress injury and ties to inflammation, causing a host of problems for the patient. The antioxidant response element (ARE) plays an important role in alleviating the harmful effects of oxidative stress. The antioxidant response element (ARE) is a transcriptional regulatory element involved in the activation of genes coding for a number of antioxidant proteins and detoxifying enzymes. These enzymes work in concert to protect tissues from oxidative insults and chemical toxicities in human hepatocytes and immune cells. The protective effects of ARE activation are primarily triggered through Nrf2 (NF-E2-related factor) binding to and activating AREs. It is known that Nrf2 controls the production of over 250 antioxidant and detoxification proteins (Hu et al., 2006), thereby protecting tissues by increasing cellular antioxidant content and suppressing inflammatory signaling pathways. The transcription factor Nrf2 is a central link between oxidative chemicals, such as phenolic antioxidants and electrophilic compounds, and the activation of ARE. Nrf2 levels are constitutively low as a consequence of its interaction with Keap1, which targets its degradation (Zipper and Mulcahy, 2002). Electrophiles react with key cysteine residues in Keap1, releasing Nrf2 and allowing its translocation to the nucleus. Once within the nucleus, Nrf2 complexes with coactivators such as p300, and binds to the AREs to induce gene transcription of cytoprotective enzymes, resulting in the prevention of toxicity. Activation of Nrf2 protects tissues by increasing cellular antioxidant content and suppressing inflammatory signaling pathways. Identifying novel and potent Nrf2 activators by using the AREc32 cell line to detect ARE activation by small molecules will lead to the identification and development of probes to study protective pathways in multiple tissues. These specific probes are essential to study the ARE pathway, and eventually to determine whether this pathway does activate genes that could protect against a host of diseases, including cardiovascular diseases, obesity, diabetes, Alzheimer's, and Parkinson's disease.
This project's aim is to identify novel and potent Nrf2 activators by using the AREc32 cell line to detect ARE activation by small molecules, which will lead to the identification and development of probes to study the ARE pathway.
NIH Chemical Genomics Center [NCGC]
NIH Molecular Libraries Probe Centers Network [MLPCN]
Assay Submitter (PI): Curtis Klaassen, University of Kansas Medical Center
Quantification of ARE activation after compound treatment was measured by the Steady-Glo Luciferase (R) assay system (Promega) in AREc32_fluc stable cells. The Steady-Glo reagent acts by cell lysis and generation of a luminescent signal proportional to ARE activation, through the luciferase reporter in the AREc32 stable cell line. AREc32_fluc cells were harvested from T225 flask and resuspended in phenol red free OPTI-MEM medium with 5% FBS. Then 5 microL of 200,000 cells/mL resuspended cells were dispensed into each well of white, solid bottom, 1536-well tissue culture-treated plates using a Multidrop Combi dispenser. After overnight culture at 37 degrees C with 5% CO2, a total of 23 nL of compounds at 5 selected concentrations from the MLSMR/Sytravon or positive control (40 uM stock of CDDO-IM and 2 mM of tBHQ) in DMSO was transferred to each well of the assay plate using a pintool (Kalypsys, San Diego, CA), and the plates were further incubated at 37 degrees C with 5% CO2 for 24 hours. After that, 2 microL of Steady Glo luminescent substrate mix (Promega) was added to each well. The plate was incubated at room temperature for 30 minutes. The plates were measured on a ViewLux plate reader (PerkinElmer) with clear filter.
Potency means the concentration at half of the fitted maximal effect.

Structure (SMILES)	Potency
Cn1c(=O)oc2cc(NC(=O)CCl)ccc21	4.61 µM (active)
Fc1cccc(F)c1-c1nc(-c2ccc(Cl)cc2)no1	3.66 µM (active)
Cc1cc(SCC(=O)N/N=C/c2ccco2)nc2ccccc12	11.6 µM (active)
CCn1c(=O)oc2cc(NC(=O)CCl)ccc21	4.61 µM (active)
COc1ccc(Sc2cnn(-c3ccccc3)c(=O)c2Cl)cc1	4.61 µM (active)
O=C1c2ccccc2-c2cc3ccccc3cc21	4.61 µM (active)
Cc1cccc(C(=O)Nc2nnc(SCC(=O)NCc3ccco3)s2)c1	8.2 µM (active)
Cn1c(O)c(N=Nc2ccc(S(=O)(=O)N3CCOCC3)cc2)c(=O)n(C)c1=O	18.4 µM (active)
CCCCn1c(O)c(C(=O)/C=C/c2ccc3c(c2)OCO3)c(=O)[nH]c1=O	9.2 µM (active)
O=C(/C=C/c1ccccc1)c1c(O)n(CCc2ccccc2)c(=O)[nH]c1=O	3.66 µM (active)
O=C(Nc1ccc(Cl)c(Cl)c1)c1ccco1	4.61 µM (active)
Clc1ccccc1Nc1ncnc(-n2cccc2)n1	2.59 µM (active)
O=c1[nH]c(=S)[nH]c(O)c1N=Nc1ccc(S(=O)(=O)N2CCc3ccccc32)cc1	16.4 µM (active)
O=C(O)c1ccc([N+](=O)[O-])c([N+](=O)[O-])c1	5.17 µM (active)
Clc1cccc(/C=N\Nc2nccs2)c1	2.91 µM (active)
